Compounds without any hit were thinned out: in the full panel of roughly 83,000, 20% have a hit.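 Compound tested at a single concentration for 48 hours in 96-well plates; a percent growth value below 10 was scored as active.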 Calls of active or inactive are those of the source.
Experiments:
Experiment in all cases: NCI-60 one-dose screen, 48 h (100 = growth as untreated, 0 = no growth, -100 = all killed)
SK-MEL-2 melanoma = settings: 10 µM unless noted
EKVX NSCLC = settings: 10 µM
SN12C renal = settings: 10 µM unless noted
UO-31 renal = settings: 10 µM unless noted
TK-10 renal = settings: 10 µM unless noted
ACHN renal = settings: 10 µM unless noted
CAKI-1 renal = settings: 10 µM unless noted
A498 renal = settings: 10 µM unless noted
CCRF-CEM leukemia = settings: 10 µM
MOLT-4 leukemia = settings: 10 µM unless noted
SR leukemia = settings: 10 µM unless noted
RPMI-8226 leukemia = settings: 10 µM unless noted
OVCAR-8 ovarian = settings: 10 µM unless noted
OVCAR-5 ovarian = settings: 10 µM unless noted
OVCAR-4 ovarian = settings: 10 µM unless noted
SK-OV-3 ovarian = settings: 10 µM unless noted
IGROV1 ovarian = settings: 10 µM unless noted
OVCAR-3 ovarian = settings: 10 µM unless noted
HS 578T breast = settings: 10 µM unless noted
NCI/ADR-RES ovarian = settings: 10 µM unless noted

Measured: growth

CCCCCCCCCC[N+](C)(C)C
active: TK-10 renal -25.1% | CCRF-CEM leukemia -18.8% | MOLT-4 leukemia -0.229% | RPMI-8226 leukemia 1.86% | OVCAR-5 ovarian 9.16% | IGROV1 ovarian -37.8% | OVCAR-3 ovarian 5.8%
inactive: SK-MEL-2 melanoma 56.3% | EKVX NSCLC 72.9% | SN12C renal 29.5% | UO-31 renal 72.9% | ACHN renal 24.9% | CAKI-1 renal 58.4% | A498 renal 32.9% | SR leukemia 20.2% | OVCAR-8 ovarian 18.3% | OVCAR-4 ovarian 23% | SK-OV-3 ovarian 56.2% | HS 578T breast 26.5% | NCI/ADR-RES ovarian 94.4%

C/C(=N\Nc1ccc(Cl)cn1)c1ccccn1
active: EKVX NSCLC 8.35% | UO-31 renal -2.91% | ACHN renal 2.81% | CAKI-1 renal 5.04% | A498 renal -25.2% | CCRF-CEM leukemia 2.72% | MOLT-4 leukemia 2.11% | SR leukemia 4.86% | RPMI-8226 leukemia 8.56% | SK-OV-3 ovarian 3.63% | NCI/ADR-RES ovarian -10.2%
inactive: SK-MEL-2 melanoma 28.3% | SN12C renal 15.3% | TK-10 renal 33.6% | OVCAR-8 ovarian 16.6% | OVCAR-5 ovarian 23.1% | OVCAR-4 ovarian 28.7% | IGROV1 ovarian 10.2% | OVCAR-3 ovarian 20.5% | HS 578T breast 34.6%

COc1ccccc1Cn1cc2c(c1)-c1oncc1CC2
active: CAKI-1 renal 9.72% | SK-OV-3 ovarian -18.2% | OVCAR-3 ovarian -29.3% | HS 578T breast 8.86% | NCI/ADR-RES ovarian -2.96%
inactive: SK-MEL-2 melanoma 35.6% | EKVX NSCLC 20.8% | SN12C renal 39% | UO-31 renal 31.6% | TK-10 renal 65.6% | ACHN renal 55.5% | A498 renal 29.2% | CCRF-CEM leukemia 17.6% | MOLT-4 leukemia 25.6% | SR leukemia 16% | RPMI-8226 leukemia 32.5% | OVCAR-8 ovarian 36.2% | OVCAR-5 ovarian 35.2% | OVCAR-4 ovarian 49.2% | IGROV1 ovarian 16.2%

Nc1nc2c(c3cnccc13)C(c1ccc(Cl)c(Cl)c1)Cc1cnccc1-2 (stereo not given)
inactive: OVCAR-4 ovarian 14.7%
active: SK-MEL-2 melanoma -36.3% | EKVX NSCLC 5.75% | SN12C renal 2.42% | UO-31 renal -39.9% | TK-10 renal -40% | ACHN renal -67.1% | CAKI-1 renal 4.1% | A498 renal -45.6% | CCRF-CEM leukemia 3.33% | MOLT-4 leukemia 2.48% | SR leukemia 5.08% | RPMI-8226 leukemia -5.48% | OVCAR-8 ovarian 9.87% | OVCAR-5 ovarian -1.65% | SK-OV-3 ovarian 2.34% | IGROV1 ovarian 7.84% | OVCAR-3 ovarian -44.8% | HS 578T breast 9.27% | NCI/ADR-RES ovarian -13.2%

O=C1/C(=N\c2cc(=O)[nH]n2S(=O)(=O)c2ccccc2)Nc2ccccc21
inactive: SK-MEL-2 melanoma 102% | EKVX NSCLC 101% | SN12C renal 98.2% | UO-31 renal 70.8% | TK-10 renal 123% | ACHN renal 94.7% | CAKI-1 renal 84.8% | A498 renal 98.2% | CCRF-CEM leukemia 98.4% | MOLT-4 leukemia 102% | SR leukemia 89.7% | RPMI-8226 leukemia 95.2% | OVCAR-8 ovarian 102% | OVCAR-5 ovarian 105% | OVCAR-4 ovarian 98.4% | SK-OV-3 ovarian 105% | IGROV1 ovarian 100% | OVCAR-3 ovarian 104% | HS 578T breast 91% | NCI/ADR-RES ovarian 101%

Nc1ncn([C@@H]2O[C@H](CO)[C@@H](O)C2(F)F)c(=O)n1
inactive: SK-MEL-2 melanoma 104% | EKVX NSCLC 86.1% | SN12C renal 51.7% | UO-31 renal 39% | TK-10 renal 91.1% | CAKI-1 renal 27.9% | A498 renal 38% | CCRF-CEM leukemia 23.7% | MOLT-4 leukemia 35.6% | SR leukemia 15% | RPMI-8226 leukemia 39.2% | OVCAR-8 ovarian 49.8% | OVCAR-5 ovarian 87% | OVCAR-4 ovarian 94.9% | SK-OV-3 ovarian 71.1% | IGROV1 ovarian 56.8% | OVCAR-3 ovarian 70.6% | HS 578T breast 90.4% | NCI/ADR-RES ovarian 42.1%
active: ACHN renal 7.28%

CCCC(C)c1cc(Cc2cc(Cl)cc(Cl)c2O)c(O)c(Cc2cc(Cl)cc(Cl)c2O)c1 (stereo not given)
inactive: TK-10 renal 17.4% | CAKI-1 renal 15.6% | OVCAR-8 ovarian 15% | OVCAR-5 ovarian 33.8% | OVCAR-4 ovarian 22% | SK-OV-3 ovarian 14.6% | IGROV1 ovarian 28.1% | OVCAR-3 ovarian 16.2%
active: SK-MEL-2 melanoma 1.41% | EKVX NSCLC 6.21% | SN12C renal 5.5% | UO-31 renal 6.1% | ACHN renal 0.12% | A498 renal -29.8% | CCRF-CEM leukemia 6.76% | MOLT-4 leukemia -8.73% | SR leukemia 5.98% | RPMI-8226 leukemia -2.65% | HS 578T breast 1.09% | NCI/ADR-RES ovarian 2.52%

CC(=O)OC1CC2C3CCC4C[C@@H](NC(=O)C=C(C)C)CC[C@]4(C)C3CC[C@]2(C)[C@H]1C(C)N(C)C (stereo not given in full)
inactive: EKVX NSCLC 29.3% | SN12C renal 14.3% | TK-10 renal 48.4% | ACHN renal 21.4% | A498 renal 33.2% | RPMI-8226 leukemia 13.9% | OVCAR-8 ovarian 45.1% | OVCAR-5 ovarian 58.9% | SK-OV-3 ovarian 25.8% | IGROV1 ovarian 33.6% | NCI/ADR-RES ovarian 41.7%
active: SK-MEL-2 melanoma 5.9% | UO-31 renal 8.5% | CAKI-1 renal -19.6% | CCRF-CEM leukemia 0.674% | MOLT-4 leukemia -31.9% | SR leukemia -21% | OVCAR-4 ovarian -8.18% | OVCAR-3 ovarian -4.96% | HS 578T breast 0.863%

CC(=O)Nc1nc(C)c(C(=O)N/N=C/N2CCCCC2)s1
active: IGROV1 ovarian 9.23%
inactive: SK-MEL-2 melanoma 15.3% | EKVX NSCLC 112% | SN12C renal 106% | UO-31 renal 98.7% | TK-10 renal 144% | ACHN renal 116% | CAKI-1 renal 132% | A498 renal 119% | CCRF-CEM leukemia 94.6% | MOLT-4 leukemia 130% | SR leukemia 104% | RPMI-8226 leukemia 124% | OVCAR-8 ovarian 103% | OVCAR-5 ovarian 103% | OVCAR-4 ovarian 121% | SK-OV-3 ovarian 103% | OVCAR-3 ovarian 128% | HS 578T breast 107% | NCI/ADR-RES ovarian 104%

C=CC1CN2CCC1CC2C(O)c1ccnc2ccc(OC)cc12 (stereo not given)
active: SK-MEL-2 melanoma 2.09% | IGROV1 ovarian -5.34%
inactive: EKVX NSCLC 102% | SN12C renal 98.7% | UO-31 renal 60.2% | TK-10 renal 108% | ACHN renal 97.9% | CAKI-1 renal 103% | A498 renal 108% | CCRF-CEM leukemia 106% | MOLT-4 leukemia 106% | SR leukemia 113% | RPMI-8226 leukemia 108% | OVCAR-8 ovarian 88.4% | OVCAR-5 ovarian 93.1% | OVCAR-4 ovarian 102% | SK-OV-3 ovarian 93.9% | OVCAR-3 ovarian 105% | HS 578T breast 99.9% | NCI/ADR-RES ovarian 107%

CC(C)OC(=O)c1ccc2n1CCCc1cnc(Nc3ccccc3)nc1-2
inactive: SK-MEL-2 melanoma 66.3% | EKVX NSCLC 57.6% | SN12C renal 81.7% | UO-31 renal 64.2% | TK-10 renal 85.3% | ACHN renal 74.8% | CAKI-1 renal 65.6% | A498 renal 63.5% | CCRF-CEM leukemia 72.3% | MOLT-4 leukemia 73.8% | SR leukemia 35.4% | RPMI-8226 leukemia 58.4% | OVCAR-8 ovarian 82.4% | OVCAR-5 ovarian 93.8% | OVCAR-4 ovarian 61.4% | SK-OV-3 ovarian 97% | IGROV1 ovarian 83.7% | OVCAR-3 ovarian 84.7% | HS 578T breast 99% | NCI/ADR-RES ovarian 69.7%

CCCCN(CCCC)CC(O)CN(CC)CC (stereo not given)
inactive: SK-MEL-2 melanoma 91.5% | EKVX NSCLC 107% | SN12C renal 96.4% | UO-31 renal 72.8% | TK-10 renal 92.7% | ACHN renal 102% | CAKI-1 renal 93.8% | A498 renal 111% | CCRF-CEM leukemia 104% | MOLT-4 leukemia 96% | SR leukemia 97% | RPMI-8226 leukemia 97.4% | OVCAR-8 ovarian 104% | OVCAR-5 ovarian 95.3% | OVCAR-4 ovarian 97% | SK-OV-3 ovarian 99% | IGROV1 ovarian 100% | OVCAR-3 ovarian 113% | HS 578T breast 120% | NCI/ADR-RES ovarian 105%

COc1cc(OC)c(NC(=O)n2ncc3cc(Nc4ncnc5ccccc45)ccc32)cc1Cl
inactive: SK-MEL-2 melanoma 102% | EKVX NSCLC 33% | SN12C renal 95.6% | UO-31 renal 64.1% | TK-10 renal 30.8% | ACHN renal 55.1% | CAKI-1 renal 53.6% | A498 renal 54.2% | CCRF-CEM leukemia 102% | MOLT-4 leukemia 96.3% | SR leukemia 89.6% | RPMI-8226 leukemia 101% | OVCAR-8 ovarian 110% | OVCAR-5 ovarian 74.2% | OVCAR-4 ovarian 99.8% | SK-OV-3 ovarian 110% | IGROV1 ovarian 56.4% | OVCAR-3 ovarian 91.3% | HS 578T breast 112% | NCI/ADR-RES ovarian 97.3%

Oc1ccccc1/C=N/N=C\c1ccccc1Cl
active: CCRF-CEM leukemia 1.42%
inactive: SK-MEL-2 melanoma 102% | EKVX NSCLC 75.9% | SN12C renal 92.6% | UO-31 renal 40.5% | TK-10 renal 132% | ACHN renal 95.8% | CAKI-1 renal 86.8% | A498 renal 141% | MOLT-4 leukemia 61.3% | SR leukemia 82.4% | RPMI-8226 leukemia 102% | OVCAR-8 ovarian 95.2% | OVCAR-5 ovarian 115% | OVCAR-4 ovarian 93.4% | SK-OV-3 ovarian 96% | IGROV1 ovarian 70.3% | OVCAR-3 ovarian 84.1% | HS 578T breast 105% | NCI/ADR-RES ovarian 95.2%

CC1=C(C)C(=O)C(C(C)C2=C(C)C(=O)C(C)=C(C)C2=O)=C(C)C1=O
active: IGROV1 ovarian 2.57%
inactive: SK-MEL-2 melanoma 97.8% | EKVX NSCLC 61.7% | SN12C renal 120% | UO-31 renal 83.8% | TK-10 renal 75.7% | ACHN renal 110% | CAKI-1 renal 142% | A498 renal 84.6% | CCRF-CEM leukemia 67.4% | MOLT-4 leukemia 32.9% | SR leukemia 56% | RPMI-8226 leukemia 50.5% | OVCAR-8 ovarian 99.1% | OVCAR-5 ovarian 44% | OVCAR-4 ovarian 104% | SK-OV-3 ovarian 98.1% | OVCAR-3 ovarian 150% | HS 578T breast 77.9% | NCI/ADR-RES ovarian 91.9%

Nc1ccc(S(=O)(=O)Nc2cc(F)cc(F)c2)cc1
inactive: SK-MEL-2 melanoma 94.5% | EKVX NSCLC 80.4% | SN12C renal 105% | UO-31 renal 85.4% | TK-10 renal 112% | ACHN renal 98.7% | CAKI-1 renal 100% | A498 renal 95% | CCRF-CEM leukemia 93.4% | MOLT-4 leukemia 72.7% | SR leukemia 112% | RPMI-8226 leukemia 106% | OVCAR-8 ovarian 102% | OVCAR-5 ovarian 55.5% | OVCAR-4 ovarian 101% | SK-OV-3 ovarian 104% | OVCAR-3 ovarian 111% | HS 578T breast 92.7% | NCI/ADR-RES ovarian 117%
active: IGROV1 ovarian -22%
